Laboratory results taken from paper PMC8384837, “Expanding the binding specificity for RNA recognition by a PUF domain”.
Numbering of substitutions follows the chain as printed.

Experiments:
Experiment in all cases: yeast three-hybrid, YBZ-1, SC-Leu-His + 0.5 mM 3-AT, 4 days
Details in all cases: tags: N-Gal4 AD-HA kept; label: inside an RPR1-promoter hybrid RNA with tandem MS2 sites; ssRNA
PUM1 PUF domain R2-PYE = PUM1 PUF domain R2-PYE (Homo sapiens, UniProt Q14671 828-1176, N899P;Q903E)
Method in brief: (§1)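 Each repeat of the Pumilio-1 PUF domain was randomized at its three base-contacting residues, and these libraries were co-expressed from a centromeric plasmid with matching RNA elements in strain YBZ-1. After four days on SC-Leu (input) or SC-Leu-His + 0.5 mM 3-AT (selection), the repeat regions were PCR-amplified and Illumina-sequenced. The interaction score compares variant frequency between input and selection as a log change, computed in log2 with a pseudocount of 1 for absent variants.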

PUM1 PUF domain R5-KSG = PUM1 PUF domain R5-KSG (Homo sapiens, UniProt Q14671 828-1176, C1007K;R1008S;Q1011G)
Method in brief: as §1

PUM1 PUF domain R6-QHR = target: T1, PUM1 PUF domain R6-QHR (Homo sapiens, UniProt Q14671 828-1176, N1043Q;Y1044H;Q1047R)
T1 sequence: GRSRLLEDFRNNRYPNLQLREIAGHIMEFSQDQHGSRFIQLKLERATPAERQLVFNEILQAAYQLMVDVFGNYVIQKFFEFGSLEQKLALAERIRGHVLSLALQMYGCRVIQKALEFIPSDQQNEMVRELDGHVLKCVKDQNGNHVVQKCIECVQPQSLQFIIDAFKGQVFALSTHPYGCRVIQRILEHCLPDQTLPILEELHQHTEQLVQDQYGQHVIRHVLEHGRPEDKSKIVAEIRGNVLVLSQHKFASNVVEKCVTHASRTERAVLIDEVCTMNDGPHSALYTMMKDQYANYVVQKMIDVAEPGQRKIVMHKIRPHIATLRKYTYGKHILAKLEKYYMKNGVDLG
Method in brief: as §1

PUM1 PUF domain R6-FWK = target: T2, PUM1 PUF domain R6-FWK (Homo sapiens, UniProt Q14671 828-1176, N1043F;Y1044W;Q1047K)
T2 sequence: T1 sequence with Q216F, H217W, R220K
Method in brief: as §1

PUM1 PUF domain R6-QWR = target: T3, PUM1 PUF domain R6-QWR (Homo sapiens, UniProt Q14671 828-1176, N1043Q;Y1044W;Q1047R)
T3 sequence: T1 sequence with H217W
Method in brief: as §1

PUM1 PUF domain R8-KRS = PUM1 PUF domain R8-KRS (Homo sapiens, UniProt Q14671 828-1176, N1122K;Y1123R;Q1126S)
Method in brief: as §1

PUM1 PUF domain R7-RWP = PUM1 PUF domain R7-RWP (Homo sapiens, UniProt Q14671 828-1176, S1079R;N1080W;E1083P)
Method in brief: as §1

Question: Which binding signal (PUM1 PUF domain R2-PYE) does the source give for “GGCUAGAACUAGUGGAUCCCCCGGCGCCCGGCGGCUCGAGCCCGGGUAAGUGUAAAAAGUCUGCAUGCCGCCGGGCGCCAUGCCUGCAGGUCGACUCUAGAAAACAUG” here?
Answer: Its binding signal is 5.7 log2 enrichment (interaction score).

Question: For “GGCUAGAACUAGUGGAUCCCCCGGCGCCCGGCGGCUCGAGCCCGGGUAAGUGUCAAUAGUCUGCAUGCCGCCGGGCGCCAUGCCUGCAGGUCGACUCUAGAAAACAUG”, which binding signal (PUM1 PUF domain R5-KSG) is on record?
Answer: Its binding signal is 3.24 log2 enrichment (interaction score).

Question: With “GGCUAGAACUAGUGGAUCCCCCGGCGCCCGGCGGCUCGAGCCCGGGUAAGUGUUAAUAGUCUGCAUGCCGCCGGGCGCCAUGCCUGCAGGUCGACUCUAGAAAACAUG” as the sequence, how does the binding signal (PUM1 PUF domain R5-KSG) read?
Answer: Its binding signal is 2.98 log2 enrichment (interaction score).

Question: For “GGCUAGAACUAGUGGAUCCCCCGGCGCCCGGCGGCUCGAGCCCGGGUAAGUGUAAAUAGUCUGCAUGCCGCCGGGCGCCAUGCCUGCAGGUCGACUCUAGAAAACAUG”, which binding signal (PUM1 PUF domain R6-QHR) is on record?
Answer: The binding signal was 6.41 log2 enrichment (interaction score).

Question: What about the binding signal (PUM1 PUF domain R6-FWK) of the same sequence?
Answer: Its binding signal is 2.07 log2 enrichment (interaction score).

Question: And the binding signal (PUM1 PUF domain R6-QWR)?
Answer: The binding signal was 2.53 log2 enrichment (interaction score).

Question: And the binding signal (PUM1 PUF domain R8-KRS)?
Answer: The binding signal was 1.29 log2 enrichment (interaction score).

Question: Which binding signal (PUM1 PUF domain R7-RWP) does the source give for “GGCUAGAACUAGUGGAUCCCCCGGCGCCCGGCGGCUCGAGCCCGGGUAAGUCUAAAUAGUCUGCAUGCCGCCGGGCGCCAUGCCUGCAGGUCGACUCUAGAAAACAUG” here?
Answer: Its binding signal is 4.98 log2 enrichment (interaction score).

Question: For “GGCUAGAACUAGUGGAUCCCCCGGCGCCCGGCGGCUCGAGCCCGGGUAAGUGCAAAUAGUCUGCAUGCCGCCGGGCGCCAUGCCUGCAGGUCGACUCUAGAAAACAUG”, which binding signal (PUM1 PUF domain R6-QWR) is on record?
Answer: The binding signal was 2.4 log2 enrichment (interaction score).

Question: How did the binding signal (PUM1 PUF domain R8-KRS) turn out when “GGCUAGAACUAGUGGAUCCCCCGGCGCCCGGCGGCUCGAGCCCGGGUAAGCGUAAAUAGUCUGCAUGCCGCCGGGCGCCAUGCCUGCAGGUCGACUCUAGAAAACAUG” was run?
Answer: Its binding signal is 3.28 log2 enrichment (interaction score).
